This is a sample that favours compounds with a hit; in the whole collection about 2.3% have one here.
CHO-K1 Ca ag = counter-screen for M1 agonists: effect in parental CHO-K1 cells; 360,000 compounds, 0.48% hits; Fluo-8 calcium fluorescence; scaled to maximal ATP response, vehicle zero; activation, % at 3 µM; in the data active = activation above about 15%;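 note: untransfected CHO-K1 host cells lacking M1 receptor as counterscreen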
CHRM1 PAM = human M1 muscarinic receptor positive allosteric modulators, primary screen, CHO-K1 cells, Fluo-8 calcium fluorescence, 1536-well. Muscarinic acetylcholine receptor M1 (Homo sapiens), P11229. CHO-K1 hM1, ACh EC20; 0% = ACh EC20, 100% = maximal ACh. activation, % at 3 µM. 360,000 compounds, 0.088% hits. AID 588819, 2011; in the data active = activation above about 19%, passing the limit was not always enough
Target sequence (P11229 whole entry, looked up): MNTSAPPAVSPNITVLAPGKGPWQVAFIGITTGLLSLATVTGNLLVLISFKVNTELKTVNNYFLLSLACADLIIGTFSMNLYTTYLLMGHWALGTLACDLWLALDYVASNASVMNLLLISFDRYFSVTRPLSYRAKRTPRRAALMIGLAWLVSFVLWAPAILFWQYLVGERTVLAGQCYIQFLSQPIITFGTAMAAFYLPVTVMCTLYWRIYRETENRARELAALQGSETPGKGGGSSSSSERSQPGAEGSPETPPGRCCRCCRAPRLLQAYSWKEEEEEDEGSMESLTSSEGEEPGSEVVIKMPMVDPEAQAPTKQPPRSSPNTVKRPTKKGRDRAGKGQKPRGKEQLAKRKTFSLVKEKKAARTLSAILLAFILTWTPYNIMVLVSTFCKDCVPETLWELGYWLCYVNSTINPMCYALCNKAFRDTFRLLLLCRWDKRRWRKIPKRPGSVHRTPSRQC
CHRM1 antagonist = human M1 muscarinic receptor antagonists, primary screen, CHO-K1 cells, Fluo-8 calcium fluorescence, 1536-well. Muscarinic acetylcholine receptor M1 (Homo sapiens), P11229. CHO-K1 hM1, ACh EC80 antagonist. inhibition, % at 3 µM. 360,000 compounds, 1.3% hits;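 active = percent inhibition above its own plate's cutoff, namely the mean of that plate's compound wells plus 3 SD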;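 note: peak over basal fluorescence ratio during 140 s after agonist addition; 0% = ACh EC80 plus DMSO and 100% = DMSO alone without agonist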
CHRM1 agonist = human M1 muscarinic receptor agonists, primary screen, Fluo-8 calcium fluorescence, CHO-K1 cells, HTS; Muscarinic acetylcholine receptor M1 (Homo sapiens), P11229; CHO-K1 hM1, agonist mode; 0% DMSO, 100% acetylcholine EC100; 360,000 compounds, 0.33% hits; AID 588814, 2011; activation, % at 3 µM;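 active = activation above the run's mean compound activation plus 3 SD, cut at about 16% in these data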;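 note: peak over basal fluorescence ratio within a 140 s kinetic read after compound addition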
CHO-K1 Ca antag = M1 antagonist counterscreen hit in parental CHO-K1 cells; 360,000 compounds, 0.6% hits; inhibition, % at 3 µM; AID 602250; ATP-induced calcium, Fluo-8 fluorescence;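 active = inhibition above a per-plate cutoff, the plate's mean sample inhibition plus 3 SD, cut at about 24% in these data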;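 note: 0% = DMSO plus EC80 ATP and 100% = DMSO alone without ATP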
CHO-K1 Ca PAM = nonselective calcium activators in parental CHO-K1 cells, primary screen, counter-screen for M1 PAM project, cell-based, Fluo-8 calcium fluorescence, full deck, 1536-well; activation, % at 3 µM; 360,000 compounds, 0.02% hits; ATP EC20; 0% at ATP EC20, 100% at ATP max;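 active = activation above the run cutoff, the mean activation of all test compounds plus 3 SD, cut at about 40% in these data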;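 note: peak over basal fluorescence ratio in a 140 s read after ATP addition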
An asterisk follows results filed as active.

SMILES	CHO-K1 Ca ag	CHRM1 PAM	CHRM1 antagonist	CHRM1 agonist	CHO-K1 Ca antag	CHO-K1 Ca PAM
CCCCOC(=O)n1c(=O)oc2ccccc21	0.0	-2.5	0.7	-2.3	1.6	-3.0
COc1ccc(-c2nn(-c3ccccc3)cc2C(=O)NC(=S)Nc2cc(Cl)ccc2Cl)cc1	-0.3	26.2*	-37.1	1.4	-4.6	9.9
O=C(O)Cc1ccc(NC(=O)COc2ccc3ccccc3c2)cc1	-0.5	-6.5	8.1	-1.7	2.2	-5.2
CCN1CCN(S(=O)(=O)c2ccc(Cl)c(C(=O)NCc3ccco3)c2)CC1	0.7	9.5	-10.1	-3.0	-4.8	11.5
COC(=O)COc1ccc(C(C2C(=O)CC(C)(C)CC2=O)C2C(=O)CC(C)(C)CC2=O)cc1	1.1	8.8	-8.5	-5.1	-12.8	18.0
Cc1cc(C)n(C(=O)c2c([N+](=O)[O-])c(C)nn2C)n1	0.2	4.8	-3.9	-5.2	0.6	8.5
CCOC(=O)c1ccc(NC(=O)C2CCCN(S(=O)(=O)c3ccc(F)cc3)C2)cc1 (centres undefined)	10.1	-17.1	47.7*	1.5	6.4	-0.9
CN(/N=C/c1cc([N+](=O)[O-])ccc1O)c1ccccc1	3.4	8.9	-8.6	-4.1	-13.6	28.2
O=C1CCN2C=Nc3cccc4ccc1c2c34	17.9*	-2.9	-13.5	24.6*	-1.5	-8.0
CCN(CC)c1ccc(C(=O)O)cc1	-0.3	-5.0	10.3	-5.6	24.7*	-13.1
CN(C)c1ccc(NC(=O)C[n+]2ccccc2)cc1	0.5	2.8	0.7	-11.6	-12.5	-7.7
Cc1c(C(=O)NCCC2=CCCCC2)oc2ccc(S(=O)(=O)N3CCOCC3)cc12	6.0	-13.6	42.3*	3.0	9.7	11.1
Cc1ccc2nc(C(C)(C)C)c(Cc3cccc(Cl)c3)n2c1	-0.5	-25.9	69.6*	-8.4	4.3	-10.2
COc1ccccc1C(=O)N/N=C/c1cnc2ccccc2n1	0.1	1.1	-11.4	-1.3	-9.2	18.7
O=C(NCc1cccnc1)c1cccc(S(=O)(=O)NCc2ccccc2)c1	1.4	9.5	-22.3	-2.9	-2.6	7.8
O=C(NCc1ccco1)c1ccc2sc([C@@H]3O[C@H](CO)[C@H](O)[C@H](O)[C@H]3O)nc2c1	0.2	0.3	-11.2	-3.0	-1.1	5.6
CC(=O)Nc1cccc(/C(C)=N/N2C(C)CCCC2C)c1 (centres undefined)	0.7	12.7	-8.2	3.0	1.8	-9.1
Cc1cc(C)n2nc(SCc3cccc(S(=O)(=O)N(C)C)c3)nc2n1	13.8	-8.5	13.8	-2.0	8.4	1.1
Cc1cc2c3c([nH]c2cc1S(=O)(=O)NCc1ccc(CN2CCCCCC2)o1)CC(C)(C)CC3=O	0.0	-36.4	52.3*	-13.7	-13.2	18.2
S=C(NCCCc1ccccc1)Nc1ccccc1Cl	15.3*	-13.6	6.6	-1.2	19.8	-8.4
CC(C)CNC(=O)C1(C)CCCCCN1Cc1ccccc1-c1ccccc1 (centres undefined)	-0.4	-23.3	17.9	-9.2	-15.6	-11.1
CCN(CC)CCSc1nc(O)c(-c2ccccc2)c(=O)n1-c1ccccc1	0.0	6.1	-12.6	-6.0	-15.3	14.4
CC1(C)CC(C(CCN(Cc2ccccc2)C(=O)c2ccco2)c2ccc(F)cc2)CCO1 (centres undefined)	4.5	-18.7	36.1*	-3.2	4.4	12.3
CCOc1ccc(-n2c(-c3ccccc3)c[n+]3c2CCC3)cc1	0.9	-14.9	38.2*	-5.4	-12.2	17.0
Cc1cccc(C)c1NC(=O)CN(C)C(C)C(=O)Nc1ccccc1-c1ccccc1 (centres undefined)	1.0	15.3	-12.9	-1.4	-14.6	19.8
SMILES	CHO-K1 Ca ag	CHRM1 PAM	CHRM1 antagonist	CHRM1 agonist	CHO-K1 Ca antag	CHO-K1 Ca PAM
Cc1ccccc1NC(=O)Cn1nc(-c2ccccc2)nc1-c1ccccc1	-0.2	9.9	-2.6	1.2	24.2*	-6.5
CSc1ccc(/C=C(/NC(=O)c2ccccc2)C(=O)NCCN2CCOCC2)cc1	0.8	9.7	-10.9	-3.5	-2.9	13.3
Cc1cccc(OCc2n(CC(=O)OC3CC(C)CCC3C(C)C)c3ccccc3[n+]2C)c1 (centres undefined)	8.8	-31.2	38.4*	-6.9	13.5	13.8
C#CCOCCOCCOCCNc1nc(N2CCOCC2)nc(N2CCN(C(=O)CCCCCCCCCCNC(=O)[C@@H](CCC(=O)O)n3cc(CCCCCN)nn3)CC2)n1	-0.1	7.8	8.8	-0.7	8.3	-10.0
CC(C)NC(=O)N1CC(c2ccccc2)C(c2ccc(Cl)cc2)=N1 (centres undefined)	-0.3	-23.0	35.0*	-9.9	-3.2	-5.2
O=C(C=Cc1ccccc1)c1cccs1	1.2	8.4	-14.7	-5.3	2.1	-6.3
CCOC(=O)c1c(C)[nH]c(C(=O)OCc2csc(CC(=O)Nc3ccccc3C)n2)c1C	3.6	-0.8	-2.0	-3.8	-5.1	-0.2
Cc1ccc(S(=O)(=O)NNC(=O)c2c(O)c3ccccc3[nH]c2=O)cc1	15.9*	-0.2	2.2	-1.7	-2.3	18.5
COCCN(C(=O)CCl)C(C(=O)NC1CCCCC1)c1ccccc1C (centres undefined)	-0.3	5.7	-9.4	-7.2	13.9	-7.5
O=C(N=C1SC2CS(=O)(=O)CC2N1c1ccc(OC(F)(F)F)cc1)C1CC1 (centres undefined)	0.4	13.8	-14.4	0.4	-8.9	5.5
Nc1ccc(OCc2ccccc2)cc1	0.2	0.9	-2.5	-6.5	-0.9	15.4
CN(C)CCCC1Sc2ccccc2Sc2ccccc21 (centres undefined)	2.7	-24.8	76.1*	-3.4	0.9	10.9
CC(C)c1c(O)ccc2c1CC[C@H]1C(C)(C)CCC[C@]21C	-0.8	-2.2	-21.5	-2.1	26.5*	-10.5
O=C(Nc1nc(-c2ccccc2)cs1)c1ccc2c(=O)n3c(nc2c1)CCCCC3	8.5	-27.1	33.3*	-1.2	5.0	7.8
CCCNC(=O)C1(C)CCCN(Cc2cccs2)C1 (centres undefined)	0.1	8.0	-10.2	-5.1	-8.0	6.0
COc1cccc(Cl)c1NC(=O)N1CCN(c2ccnc3cc(Cl)ccc23)CC1	7.3	-17.3	34.3*	-2.2	-0.7	12.0
O=C(ONc1ccc(N=NC(=O)c2ccccc2O)cc1)c1ccccc1	0.1	-11.3	19.7	-3.8	28.1*	-15.6
Cc1ccc(CN2CCN(CCCn3cnc4c(OCc5ccccc5)ncnc43)CC2)cc1	5.2	-26.5	46.8*	-7.8	-9.5	-7.2
COc1ccccc1NC(=S)NCC1CCCO1 (centres undefined)	-0.6	-1.6	4.6	-2.9	24.4*	-14.4

Bioassay records from PubChem.
